High-throughput results: PubChem, National Center for Advancing Translational Sciences (NCATS)
This is a sample that favours compounds with a hit; in the whole collection about 2.2% have one here.
TGFb inhibitor – inhibitors of TGF-b signaling; HepG2 CAGA-GFP TGF-b/SMAD3 reporter, GFP fluorescence, 18 h; TGF-beta stimulated, 500 pg/mL final; Potency, µM (series often up to 46.1 µM), hits mostly inhibitors; hit rate 1.2% among 410,000; further: nearly all actives have a fitted effect of over 65% in size
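Smad-responsive CAGA-GFP expression was quantified in HEPG2 cells exposed to compounds and 500 pg/mL final TGF-beta for 18 h at 37 degrees C; unstimulated wells defined full inhibition.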
ATXN2 expr inh – inhibitors of ATXN2 expression; HEK-293 ATXN2-luciferase reporter, luminescence, 24 h; Potency, µM (doses to about 57 µM), hits mostly inhibitors; hit rate 0.72% among 360,000; AID 1745845; further: nearly all actives have a fitted effect of over 55% in size
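qHTS (up to 57 uM final) was run with 24 h compound exposure of reporter cells at 37 °C. Each well was multiplexed: SteadyGlo luminescence measured ATXN2-luciferase expression after a fluorogenic Gly-Phe-AFC viability readout (25 uM final).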
S2 tox – reduces viability in counter-screen for ATXN expression inhibitors | Potency, µM (series often up to 56.7 µM), most hits filed as cytotoxic | hit rate 0.49% among 400,000 | S2 cells (HEK-293 line with an ATXN2-luciferase reporter) viability, CellTiter-Fluor protease fluorescence, 24 h | AID 651635; further: nearly all actives have a fitted effect of over 40% in size
IDH1 R132H inh – human IDH1 R132H inhibition; IDH1-R132H enzyme, NADPH consumption, diaphorase/resazurin fluorescence; Potency, µM (highest dose often 76.6 µM), hits mostly inhibitors; hit rate 0.093% among 390,000; further: nearly all actives have a fitted effect of over 65% in size
Target sequence (O75874 whole entry R132H, stated change not applied): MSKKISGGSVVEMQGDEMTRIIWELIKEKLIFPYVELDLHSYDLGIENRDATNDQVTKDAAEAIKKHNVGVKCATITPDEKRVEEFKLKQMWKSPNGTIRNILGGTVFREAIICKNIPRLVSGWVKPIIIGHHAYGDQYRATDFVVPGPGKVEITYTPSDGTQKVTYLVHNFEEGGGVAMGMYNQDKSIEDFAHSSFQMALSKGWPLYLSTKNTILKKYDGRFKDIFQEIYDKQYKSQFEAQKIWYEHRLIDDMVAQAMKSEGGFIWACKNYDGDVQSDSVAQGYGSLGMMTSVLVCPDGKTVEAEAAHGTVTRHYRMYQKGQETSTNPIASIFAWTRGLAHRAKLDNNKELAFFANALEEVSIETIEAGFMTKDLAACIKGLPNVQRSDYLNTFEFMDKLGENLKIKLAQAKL
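IDH1-R132H (0.5 ug/mL) preincubated 30 min with compound, then NADPH (0.016 mM) and alpha-KG (2 mM) added; 80 min at RT, pH 7.5. Remaining NADPH coupled via diaphorase/resazurin to fluorescence (540/590 nm); concentration-response curves normalized to no-enzyme control.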
LDHA block – blocks human lactate dehydrogenase A | purified LDHA, NADH/diaphorase-resazurin fluorescence; active compounds read low | activity change, % (values are at about 110 or 230 µM) | hit rate 0.15% among 480,000 | AID 1347041; in the data active means activity change below about -30%; inconclusive means mostly about -25% to -30%
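Human LDH5 at 2 nM final in Tris HCl pH 7.4 with 0.06 mM NADH and 0.2 mM pyruvate, reacted 5 minutes at room temperature. Remaining NADH coupled via diaphorase/resazurin; resorufin fluorescence read at 0 and 20 minutes, normalized to enzyme-free and DMSO wells.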
HepG2 viability – HepG2 cytotoxicity, counter-screen for TGF-b inhibitors | HepG2 CAGA-GFP viability, ATP luminescence, 18 h | hit rate 0.76% among 410,000 | AID 588856 | Potency, µM (top dose mostly 46.1 µM), most hits filed as cytotoxic
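CellTiter-Glo luminescence gave cytotoxicity after 18 hours at 37 degrees C. The cells were HepG2 CAGA-GFP in 1% FBS DMEM, stimulated with 500 pg/mL TGF-beta after compound addition. %Activity was normalised to no-cell wells (complete cell-killing) and DMSO (no toxicity), and curves were fitted and classified.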
Hits are given with their value; – = inactive; ? = inconclusive; · = no result shown; ! = not confirmed by another sample. Unless noted, the call rests on the fitted dose curve; in most records, active means well fitted curve in the direction sought with a large enough effect; inconclusive means small, poorly fitted or top-dose-only effect, or another doubt; inactive means no such curve, though single readings can be large; an effect the other way counts as inactive or inconclusive.

SMILES | TGFb inhibitor | ATXN2 expr inh | S2 tox | IDH1 R132H inh | LDHA block | HepG2 viability
O=C(O)c1ccccc1C(=O)OC1CC2CCC1C2 (centres undefined) | – | · | – | – | – | –
CSc1ccccc1C(=O)N1CCc2ccc(NC(=O)c3ccccn3)cc2C1 | – | · | ? | – | – | 10µM
COc1ccc(-c2cc3ccc(OC)cc3cn2)cc1 | – | – | – | – | – | –
COC(=O)c1ccc(-c2nc(CN3CCN(Cc4cccc(C)c4)CC3)c(C)o2)cc1 | – | · | – | – | – | –
Cn1nnnc1Sc1ncnc2scc(-c3ccccc3Br)c12 | ? | 25.1µM | ? | · | – | –
Cc1ccnc(NC(c2ccccc2)c2ccc3cccnc3c2O)c1 (centres undefined) | ? | ? | – | – | – | –
COc1ccc(-c2nc(N3CCOCC3)nc3n[nH]c(N)c23)cc1 | 11µM | – | – | – | – | –
O=C(CC(O)(c1ccccc1)C(F)(F)F)c1cccs1 (centres undefined) | ? | – | – | – | – | –
O=[N+]([O-])c1cc([N+](=O)[O-])c2oc(-c3ccccc3)c(Br)c2c1O | ? | ? | – | – | -68 | –
O=[N+]([O-])c1cc(Cl)cc(/C=N\Nc2ccccn2)c1O | ? | 7.1µM | ? | – | – | –
CSc1ncccc1C(=O)OCC(=O)N1CCN(C(=O)c2ccco2)CC1 | – | · | – | – | – | –
CCCOc1c(Br)cc(C(N)=O)cc1OCC | – | – | – | – | – | –
CCOc1ccc(CNC(=O)C2CCN(C(=O)N3CC(CC)Oc4ccccc43)CC2)cc1 (centres undefined) | – | · | · | – | – | –
C=C(C)COc1ccc(-c2[nH]ncc2-c2ccc(Br)cc2)c(O)c1 | 20µM | ? | ? | – | – | –
Fc1ccc(/C=N/Nc2nccnc2Cl)cc1 | ? | – | – | – | – | 10µM
COc1ccc(OCc2cccc(C(=O)O)c2)cc1 | – | 0.32µM | – | – | – | –
O=C(COc1ccc(F)cc1)N(Cc1cccc(Br)c1)C1CCS(=O)(=O)C1 (centres undefined) | – | – | – | – | – | –
CCC(CO)Oc1cc(NCc2cccnc2)c2ncn(C(C)C)c2c1 (centres undefined) | – | – | – | – | – | –
COc1ccc(N2CCN(C(=O)c3cccc(NC(=O)c4nsc5ccccc45)c3)CC2)cc1 | – | – | ? | – | – | –
CCc1ccc2c(c1)/C(=C/C(=O)c1cccs1)C(=O)N2 | ? | ? | · | – | – | 11µM
Cc1cc(C(F)(F)F)nc(SCc2c(Cl)cccc2Cl)n1 | · | · | · | · | – | ·
O=C(COC(=O)c1ccccc1C(=O)c1ccc(Cl)c([N+](=O)[O-])c1)NC1CC1 | ? | ? | 28µM | – | – | 16µM
CC1=CC(C)(C)Nc2ccc(C)cc21 | – | – | – | – | – | –
Cc1ccc2nc(-c3ccc(O)c(O)c3)cn2c1 | – | ? | – | – | – | –
CC(=O)NC(CC(=O)Oc1ccc(-c2ccc(C#N)cc2)cc1)c1ccc(C)cc1 (centres undefined) | · | · | · | · | – | ·
SMILES | TGFb inhibitor | ATXN2 expr inh | S2 tox | IDH1 R132H inh | LDHA block | HepG2 viability
O=C1C=CC(=O)N1c1ccccc1N1C(=O)C=CC1=O | ? | ? | 35µM | – | – | –
c1ccc(N2CCN(c3nc(NCc4ccco4)c4ccccc4n3)CC2)cc1 | ? | ? | ? | – | – | –
CCCCCC(C)NC(=S)NC(=O)c1cc(S(=O)(=O)N2CCOCC2)ccc1C (centres undefined) | 11µM | – | – | – | – | –
COc1ccc(-c2cnc3c(NC=O)cc(-c4ccccc4OC)cn23)cc1OC | ? | 18µM | – | · | – | –
C=CCC[C@@H](Cc1ccc(F)cc1)C(=O)OC[C@@H]1CCCN1C(=O)[C@@H](CC=C)CC(=O)N(CCO)Cc1ccccc1 | ? | ? | ? | – | – | 13µM
O=S(=O)(Nc1ccc(Cl)cc1)c1cccc(S(=O)(=O)c2ccc(Cl)c(Cl)c2)c1 | 14.1µM | ? | ? | – | – | –
Cc1cc(Oc2ccc(C#N)cc2)nc(NCc2ccccc2)n1 | – | – | – | – | – | 8.9µM
Cc1ccc(C(=O)CSc2nc(C)cc(SCc3nnc(-c4ccccc4)o3)n2)cc1 | – | – | – | – | – | –
CN(CC(=O)Nc1c(Cl)cccc1Cl)C(=O)c1cccc(-n2cccc2)c1 | – | – | – | – | -37! | –
CCOc1ccc(N=Cc2c(C)[nH]n(-c3nc4ccccc4[nH]3)c2=O)cc1 | – | – | – | – | – | 2.5µM
CC1=CC(C)(C)NC(=S)N1c1cccc(C)c1 | – | – | – | – | – | –
O=C(Nc1cccc(-c2csc(Nc3ccc(Cl)cc3)n2)c1)c1ccccc1 | ? | ? | 16µM | – | – | –
COc1ccc(CN2CCN(C(C)C(=O)N(C)Cc3cccc(F)c3)CC2)cc1OC (centres undefined) | – | · | – | – | -34.5 | –
O=C1Nc2cccnc2N(C(=O)CCl)c2ccccc21 | ? | ? | 20µM | – | – | –
CCc1cccc(C)c1NC(=O)CSc1nnc(CC)n2c1cc1occc12 | 7.94µM | · | · | – | – | –
O=C(c1ccccc1F)N(C1CCCC1)C1CC1 | · | · | · | · | – | ·
CCNC(=O)NC(=O)C(C)N(C)Cc1cccc(C#N)c1 (centres undefined) | · | · | · | · | – | ·
CCOc1ccccc1NC(=O)COc1ccc(S(=O)(=O)NC2CCCCC2)cc1 | ? | – | ? | – | – | –
CCCS(=O)(=O)NC(=O)C1(C)CCN(C(=O)c2cccc3ccccc23)C1 (centres undefined) | – | – | – | · | – | –
CC(C)Cc1ccc(CN2C(C(C)C)C(=O)N(Cc3cn(CCC4OCCO4)nn3)CCS2(=O)=O)cc1 (centres undefined) | ? | ? | ? | · | – | –
Cc1cc(N/N=C/c2ccc(O)cc2)c2cccc(C)c2n1 | ? | · | ? | – | – | 18µM
COc1ccccc1Nc1c2c(nc3ccc(NC(=O)c4ccc(N(C)C)cc4)cc13)CCCC2 | ? | · | · | – | – | –
CN1C(=O)[C@H]2[C@@H](C3CC3)N3C(=O)CN(Cc4ccc(-c5ccccc5)cc4)C(=O)[C@@]3(C)[C@H]2C1=O | – | – | – | – | – | –
Oc1ccc(C2=NNC(=NCc3ccc4c(c3)OCO4)SC2)c(O)c1 | – | – | – | – | – | –
N#CCC(=O)N1CCN(Cc2ccc3c(c2)OCO3)CC1 | – | · | – | – | – | 1.6µM
